RecA intein inh = Mtb RecA intein splicing inhibitors, primary screen, biochemical, fluorescence, HTS | inhibition, % (test concentration not listed) | Protein RecA (Mycobacterium tuberculosis (strain ATCC 25618 / H37Rv)), P9WHJ3 | AID 2221, 2009 | cell-free RecA intein splicing | hit rate 0.75% among 290,000; in the data active means inhibition above about 30%
DUSP3 inh = VHR1 phosphatase inhibitors, primary screen, biochemical, absorbance, uHTS; Dual specificity protein phosphatase 3 (Homo sapiens), P51452; recombinant VHR phosphatase, pNPP absorbance; inhibition, % at 13.3 µM; hit rate 0.52% among 290,000; AID 1654, 2009; in the data active means inhibition above about 50%
Target sequence (P51452 whole entry, looked up): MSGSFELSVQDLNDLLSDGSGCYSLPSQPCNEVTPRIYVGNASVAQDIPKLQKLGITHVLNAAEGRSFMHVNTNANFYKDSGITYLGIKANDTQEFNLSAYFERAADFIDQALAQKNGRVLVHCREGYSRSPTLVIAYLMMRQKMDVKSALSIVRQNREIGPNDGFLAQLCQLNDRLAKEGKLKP
Mtb FBA inh = Mtb FBA enzyme inhibitors, primary screen, biochemical, fluorescence, strain H37Rv; purified M. tuberculosis FBA, fluorescence read-out; Fructose-bisphosphate aldolase (Mycobacterium tuberculosis (strain ATCC 25618 / H37Rv)), …; hit rate 2.3% among 360,000; inhibition, % at 1 µM; AID 588726, 2011; in the data active means inhibition above about 27%
CCHF vOTU inh = CCHFV vOTU protease inhibitors, primary screen, biochemical, Pep-AMC substrate, fluorescence; inhibition, % at 11.5 µM; hit rate 0.55% among 370,000; AID 651958, 2012
3CLpro inhibitor = SARS-CoV 3CLpro protease inhibitors, primary screen, biochemical, quenched FRET; Replicase polyprotein 1ab (Severe acute respiratory syndrome coronavirus), P0C6X7; recombinant SARS-CoV 3CLpro, quenched FRET peptide cleavage; inhibition, % at 6 µM; hit rate 0.14% among 290,000; AID 1706, 2009; in the data active means inhibition above about 12%
GDH-TPI counter = GDH-TPI coupling enzyme inhibitors, primary screen, artefact control for M. tuberculosis FBA inhibitor project, biochemical, absorbance, full deck. GDH-TPI coupled enzyme counterscreen, NADH absorbance. inhibition, % at 4.8 µM. hit rate 1.2% among 360,000. AID 588335, 2011
Numbers stand for hits; – = inactive; · = no result shown; + = active, no number. Shown are actives, neighbours in structure and some others; about 4.7% of the full set was active somewhere. Unless noted, no stated cut-off is given here; in the data, active means inhibition above about 30%; inactive means the rest.

SMILES	RecA intein inh	DUSP3 inh	Mtb FBA inh	CCHF vOTU inh	3CLpro inhibitor	GDH-TPI counter
CC(C)NC(=O)C1C(c2ccc(C(F)(F)F)cc2)=Nc2ccccc2N1C(=O)c1cccc(C(F)(F)F)c1 (stereo unspecified)	·	·	·	–	·	·
COc1ccc(C(=O)CC(=O)c2ccccc2O)cc1	·	–	171	–	–	–
N#Cc1nc(-c2ccc(OCc3ccccc3)cc2)oc1NCc1cccnc1	–	–	–	–	–	–
Cc1ccc(NC(=O)Cn2nnc(C(=O)NCc3ccc(Cl)cc3)c2N)cc1F	–	–	–	–	–	–
O=C(COc1cc2oc(=O)c3c(c2cc1Cl)CCC3)Nc1cccnc1	–	–	–	–	–	–
CCn1c(=O)c2cc(C(=O)NCCC(C)C)sc2c2ccccc21	–	–	–	–	–	–
COC(=O)CC#C[C@H](C)[C@@H](NS(=O)(=O)c1ccc(C)cc1)C1CCCCC1	·	·	·	–	·	·
C[C@]12CCC(=O)C=C1C=C[C@@H]1[C@@H]2CC[C@@]2(C)[C@H]1CC[C@@]21CCC(=O)O1	–	–	–	–	–	–
CSc1ccc(C(=O)C2CCCN(C(=O)CCc3cnn(C)c3)C2)cc1 (stereo unspecified)	–	50.2	–	–	–	–
N=c1c(S(=O)(=O)c2ccc(Br)cc2)cc2c(=O)n3ccccc3nc2n1Cc1ccco1	–	–	131	–	–	–
Cc1c(CC(=O)N[C@@H](C)C(=O)O)c(=O)oc2cc3c(cc12)CCC(C)(C)O3	–	–	+	–	–	–
Cc1nc(N)ncc1-c1ccc2c(c1)OCO2	–	–	–	–	–	–
O=C(N/N=C/c1cc2ccccc2nc1Cl)/C(=C/c1cccs1)NC(=O)c1ccccc1	–	52	–	–	–	–
Cc1ccc(/C=C(\C#N)C(=O)Nc2c(C)cccc2C)s1	–	–	–	–	–	45.0
O=C(NN=Cc1ccc(OC(F)F)cc1)c1ccc(NS(=O)(=O)c2cccs2)cc1	·	·	–	–	·	33
COc1ccc(Cn2c(N)c(C#N)c3nc4ccccc4nc32)cc1	–	–	179	–	–	–
O=C(NNC(=O)c1cccnc1)c1ccncc1	–	–	–	–	–	–
CC1CCCCN1CCCNC(=O)CN1C(=O)c2cccnc2Oc2ccccc21 (stereo unspecified)	–	56	–	–	–	–
O=[N+]([O-])c1cccc(-c2ccc(C(=S)N3CCOCC3)o2)c1	–	–	–	–	–	41
COc1ccc(CN2C(=O)CSCC2(C)C(=O)Nc2c(C)cccc2C)cc1OC (stereo unspecified)	·	·	·	–	·	·
CN(Cc1ccc2c(c1)CCCN2C)C(=O)[C@H]1O[C@@H](n2cnc3c(N)ncnc32)[C@H](O)[C@@H]1O	·	·	–	–	·	·
CCOc1ccc(C(=O)NCC(=O)OCc2nnc(-c3ccccc3)o2)cc1OCC	·	·	–	–	·	–
O=C1c2cccnc2C(Nc2ccc(F)c(Cl)c2)N1Cc1cccs1 (stereo unspecified)	–	–	–	–	–	–
COc1ccccc1CNC(=O)C1CCCN(S(=O)(=O)c2cnc[nH]2)C1 (stereo unspecified)	·	–	–	–	–	–
CCOC(=O)/C(=C/C=C/c1ccccc1)NC(=O)c1ccccc1	–	–	–	–	–	–
SMILES	RecA intein inh	DUSP3 inh	Mtb FBA inh	CCHF vOTU inh	3CLpro inhibitor	GDH-TPI counter
CCN1CCN(C2=C(NS(=O)(=O)c3ccc(C)cc3)C(=O)c3ccccc3C2=O)CC1	–	–	–	44	–	–
COc1ccc(O)c(C(=O)CC(=O)c2cccnc2)c1	·	·	115	–	·	–
Cc1ccc(N2C(=O)NC(C(F)(F)F)(C(F)(F)F)C3=C2CC(C)(C)CC3=O)cc1	–	–	–	–	–	–
O=C(Nc1nc2c(s1)CN(Cc1ccccc1)CC2)C1CCC1	–	–	–	–	–	–
C/C(=N\Nc1ncc(Cl)cc1Cl)c1ccc(C#N)cc1	–	–	–	–	–	46
COc1ccc(N2C(=O)NC(=O)/C(=C/c3cccc(OC(=O)c4cccs4)c3)C2=O)cc1Cl	–	–	·	–	–	·
